Values without a mark were called inactive. For part of these data: Measured potencies and affinities stand elsewhere. Activity calls are given as the source filed them. Unless noted, the rule behind the calls is not given here.
Tests used:
[1] = antimalarial activity against Dd2 strain (AID 2302;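 active = growth inhibition above 50% at the single 2 µM test dose, taken to imply half-maximal potency below 2 µM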;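 note: 0% = DMSO untreated growth and 100% = chloroquine plus artemisinin killed control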); details: P. falciparum Dd2 in RBCs, LDH growth readout, 72 h; at 2 µM; active compounds read high
[2] = HepG2 cytotoxicity, primary screen, cytotoxicity control for P. falciparum antimalarial project, cell-based, ATP luminescence (AID 2303;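 active = inhibition above 50%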;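 note: 0% = DMSO wells and 100% = digitonin-killed cells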); details: HepG2 viability, 24-48 h, at 10 µM, active compounds read high
[3] = biological target: L-lactate dehydrogenase (Plasmodium falciparum (isolate CDC / Honduras)) (UniProt Q27743); test: PfLDH activity inhibition – cell lysate, 3D7 strain, counter-screen for P. falciparum growth inhibition project (AID 2304);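 note: 0% = vehicle and 100% = reference inhibitor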; details: P. falciparum 3D7 crude extract, LDH APAD/NBT absorbance; at 2 µM; active compounds read high
[4] = inhibition of 3D7 malaria parasite growth – strain 3D7 (AID 2306);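 note: 0% = DMSO wells and 100% = chloroquine plus artemisinin control wells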; details: P. falciparum 3D7 erythrocytic growth, LDH absorbance, 72 h; at 2 µM; active compounds read high
[5] = biological target: Calcium-dependent protein kinase 1 (Plasmodium falciparum (isolate 3D7)) (UniProt P62344); test: PfCDPK1 kinase inhibitors, biochemical, TCAMS library (AID 1159585; cut-off not given, nearly all actives have IC50 up to about 0.98 µM;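 note: inhibitors leave more ATP so luminescence rises with inhibition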); details: recombinant PfCDPK1, Kinase-Glo ATP depletion luminescence
[6] = biological target: Plasmodium falciparum protein kinase 6 (PK6, PF3D7_1337100) (UniProt Q8IDW1); test: PfPK6 kinase inhibitors, biochemical, TCAMS library (AID 1159586); details: recombinant PfPK6, Kinase-Glo ATP depletion luminescence
[7] = biological target: Protein kinase 7 (PK7), Plasmodium falciparum 3D7 (PF3D7_0213400) (UniProt Q7YTF7); test: inhibition of Plasmodium PK7 catalytic activity – biochemical, TCAMS antimalarial set, Kinase-Glo luminescence (AID 1159587); details: recombinant PfPK7, Kinase-Glo ATP depletion luminescence
[8] = biological target: Calcium-dependent protein kinase 4 (Plasmodium falciparum (isolate 3D7)) (UniProt Q8IBS5); test: PfCDPK4 kinase inhibitors, biochemical, TCAMS library (AID 1159588; cut-off not given, nearly all actives have IC50 up to about 0.91 µM); details: recombinant PfCDPK4, Kinase-Glo ATP depletion luminescence
Chain of Calcium-dependent protein kinase 4 (Plasmodium falciparum (isolate 3D7)) (Q8IBS5 whole entry, looked up): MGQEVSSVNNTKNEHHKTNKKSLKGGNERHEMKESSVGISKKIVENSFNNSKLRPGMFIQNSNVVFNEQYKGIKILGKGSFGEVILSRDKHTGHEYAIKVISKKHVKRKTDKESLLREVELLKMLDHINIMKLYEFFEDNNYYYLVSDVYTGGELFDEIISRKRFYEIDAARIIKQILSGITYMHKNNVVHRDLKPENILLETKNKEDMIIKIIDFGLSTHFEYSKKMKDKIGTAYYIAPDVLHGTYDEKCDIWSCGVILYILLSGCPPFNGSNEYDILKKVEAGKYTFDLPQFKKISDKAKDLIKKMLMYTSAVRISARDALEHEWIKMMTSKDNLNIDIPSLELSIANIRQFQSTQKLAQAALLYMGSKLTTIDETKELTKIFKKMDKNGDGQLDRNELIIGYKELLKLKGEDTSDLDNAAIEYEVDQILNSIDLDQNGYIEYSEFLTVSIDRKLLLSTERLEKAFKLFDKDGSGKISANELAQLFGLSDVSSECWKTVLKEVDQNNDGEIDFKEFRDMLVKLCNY

Chain of L-lactate dehydrogenase (Plasmodium falciparum (isolate CDC / Honduras)) (Q27743 whole entry, looked up): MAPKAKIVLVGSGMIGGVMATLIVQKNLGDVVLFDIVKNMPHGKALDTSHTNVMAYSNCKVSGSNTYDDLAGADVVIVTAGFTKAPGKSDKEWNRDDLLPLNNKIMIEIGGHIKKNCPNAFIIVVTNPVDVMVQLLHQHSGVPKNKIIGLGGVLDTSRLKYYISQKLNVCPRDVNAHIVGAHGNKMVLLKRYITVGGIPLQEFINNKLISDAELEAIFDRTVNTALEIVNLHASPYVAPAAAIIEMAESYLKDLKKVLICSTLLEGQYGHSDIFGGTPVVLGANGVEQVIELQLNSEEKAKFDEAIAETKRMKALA
Chain of Plasmodium falciparum protein kinase 6 (PK6, PF3D7_1337100) (Q8IDW1 1-305): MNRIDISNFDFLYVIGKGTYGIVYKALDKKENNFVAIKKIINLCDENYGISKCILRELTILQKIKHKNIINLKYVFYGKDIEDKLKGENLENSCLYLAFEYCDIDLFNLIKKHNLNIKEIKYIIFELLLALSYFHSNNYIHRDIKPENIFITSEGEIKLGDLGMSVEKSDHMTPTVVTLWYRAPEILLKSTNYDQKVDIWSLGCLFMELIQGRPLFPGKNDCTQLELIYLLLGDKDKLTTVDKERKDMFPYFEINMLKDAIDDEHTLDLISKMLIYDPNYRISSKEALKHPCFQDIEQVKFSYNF
Chain of Protein kinase 7 (PK7), Plasmodium falciparum 3D7 (PF3D7_0213400) (Q7YTF7 1-343): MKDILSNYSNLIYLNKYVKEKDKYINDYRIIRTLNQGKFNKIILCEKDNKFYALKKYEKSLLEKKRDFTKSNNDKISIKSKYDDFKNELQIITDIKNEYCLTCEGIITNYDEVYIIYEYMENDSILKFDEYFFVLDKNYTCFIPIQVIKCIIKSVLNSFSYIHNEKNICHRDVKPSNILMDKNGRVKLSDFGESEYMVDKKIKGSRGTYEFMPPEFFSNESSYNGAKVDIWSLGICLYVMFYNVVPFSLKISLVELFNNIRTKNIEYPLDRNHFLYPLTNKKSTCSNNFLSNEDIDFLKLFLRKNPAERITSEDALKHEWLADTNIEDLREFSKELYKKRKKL
Chain of Calcium-dependent protein kinase 1 (Plasmodium falciparum (isolate 3D7)) (P62344 whole entry, looked up): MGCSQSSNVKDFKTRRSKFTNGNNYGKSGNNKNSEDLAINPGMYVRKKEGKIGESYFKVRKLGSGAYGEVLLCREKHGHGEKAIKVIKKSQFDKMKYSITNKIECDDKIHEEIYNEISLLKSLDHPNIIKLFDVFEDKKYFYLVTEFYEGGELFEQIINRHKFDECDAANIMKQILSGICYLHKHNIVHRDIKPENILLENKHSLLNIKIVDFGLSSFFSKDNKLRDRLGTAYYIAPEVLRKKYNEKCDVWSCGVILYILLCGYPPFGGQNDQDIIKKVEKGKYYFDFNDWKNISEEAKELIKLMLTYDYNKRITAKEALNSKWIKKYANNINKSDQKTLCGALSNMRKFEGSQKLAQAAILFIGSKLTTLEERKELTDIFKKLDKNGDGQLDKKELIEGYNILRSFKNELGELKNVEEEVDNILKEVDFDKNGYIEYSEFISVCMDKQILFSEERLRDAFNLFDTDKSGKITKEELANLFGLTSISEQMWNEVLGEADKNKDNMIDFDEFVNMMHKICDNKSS

Compound	growth inhibition [1]	inhibition [2]	inhibition [3]	growth inhibition [4]	outcome [5]	outcome [6]	outcome [7]	outcome [8]
Clc1ccc(-c2cnc3ccc(NCc4ccncc4)nn23)cc1	98% (active)	25%	2%	98% (active)	inactive	inactive	inactive	inactive
O=C1O[C@H](c2ccccc2)[C@H](c2ccccc2)N(C(=O)OCc2ccccc2)[C@H]1Cc1ccccc1C1CCCC1	-3%	56% (active)	1%	97% (active)	inactive	inactive	inactive	inactive
CCCNCc1ccc(-c2ccc(CN(Cc3ccc4c(c3)OCO4)C(=O)Cc3cccnc3)cc2)nc1	53% (active)	16%	5%	94% (active)	inactive	inactive	inactive	inactive
N#Cc1c(N)n(CCc2ccc(F)cc2)c2nc3ccccc3nc12	36%	8%	-1%	92% (active)	inactive	inactive	inactive	inactive
CCN(CC)C(=O)C1CCN(C(C(=O)N2CCN(CC(=O)N3CCCC3)CC2)c2cc3ccccc3o2)CC1 (stereo not drawn)	4%	-11%	-7%	98% (active)	inactive	inactive	inactive	inactive
Cc1cc(N2CCCC2)nc(Nc2ccc(NC(=O)COc3ccccc3)cc2)n1	86% (active)	43%	4%	101% (active)	inactive	inactive	inactive	inactive
CCCC(=O)Nc1ccc(OCCN(Cc2ccccc2OC(F)(F)F)c2ccc(C(F)(F)F)c(C#N)c2)cc1	97% (active)	-11%	-1%	85% (active)	inactive	inactive	inactive	inactive
Cc1cccc(CNc2ncc(C)c(NCCC(=O)Nc3ccccc3)n2)c1	10%	18%	5%	81% (active)	inactive	inactive	inactive	inactive
CCCCCCn1c(Sc2ccc(C#N)c([N+](=O)[O-])c2)nnc1-c1ccc(N(C)C)cc1	25%	-1%	7%	92% (active)	inactive	inactive	inactive	inactive
Cc1cc(C2CCN(CCCCNC(=O)c3ccc(-c4ccc(C(F)(F)F)cc4)cc3)CC2)c(C)cc1OCC#N	58% (active)	40%	3%	100% (active)	inactive	inactive	inactive	inactive
c1ccc(Nc2nc(-c3ccccn3)cs2)nc1	93% (active)	45%	2%	87% (active)	inactive	inactive	inactive	inactive
CN1CCCC1CCNC(=O)[C@H](CC1CCCCC1)NC(=O)c1ccc(O)c(-c2ccc(Cl)c(Cl)c2)c1 (stereo partly drawn)	35%	0%	3%	98% (active)	inactive	inactive	inactive	inactive
Cc1ccc(NC(=O)Nc2cccc(Cl)c2)cc1-c1ccc(C(=O)Nc2ccncc2)cc1	49%	67% (active)	-1%	97% (active)	inactive	inactive	inactive	inactive
CN(C(=O)C1(c2ccc(Cl)cc2)CC1)C1CCN(CCCCCNC(=O)/C=C/c2ccc(Cl)c(Cl)c2)CC1	0%	91% (active)	-2%	88% (active)	inactive	inactive	inactive	inactive
COc1cc(NC(=O)c2c(-c3c(Cl)cccc3Cl)noc2C)c(OC)cc1Cl	67% (active)	4%	0%	85% (active)	inactive	inactive	inactive	inactive
COc1ccc2nccc([C@@H](O)CN3CCC(NC(=O)/C=C/c4c[nH]c5c(C)cccc45)CC3)c2c1	88% (active)	23%	4%	101% (active)	inactive	inactive	inactive	inactive
COc1ccc([N+](=O)[O-])cc1N(Cc1ccccc1-c1ccccc1)S(=O)(=O)c1ccc(C(F)(F)F)cc1[N+](=O)[O-]	92% (active)	2%	-6%	88% (active)	inactive	inactive	inactive	inactive
CCOC(=O)c1ccc(NC(=O)Nc2cccc(-c3ccc(-c4nc5ccc(C(F)(F)F)cc5[nH]4)cc3)c2)cc1	99% (active)	62% (active)	-4%	101% (active)	inactive	inactive	inactive	inactive

Compound	growth inhibition [1]	inhibition [2]	inhibition [3]	growth inhibition [4]	outcome [5]	outcome [6]	outcome [7]	outcome [8]
CS(=O)(=O)c1cc2c(Nc3ccc(N4CCOCC4)cc3)c(C(N)=O)cnc2cc1Br	89% (active)	-18%	-2%	101% (active)	inactive	inactive	inactive	inactive
c1cc(CNCC2CCCO2)cc(-c2csc(-c3nc4ccccc4[nH]3)c2)c1 (stereo not drawn)	6%	5%	2%	91% (active)	inactive	inactive	inactive	inactive
Cc1ccc(C(=O)Nc2cccc(-c3ccc(N4CCN(C)CC4)nn3)c2)cc1[N+](=O)[O-]	40%	32%	-2%	99% (active)	inactive	inactive	inactive	inactive
O=C(Nc1cccc(-c2cccc(-c3nc4ccc(C(F)(F)F)cc4[nH]3)c2)c1)c1ccoc1	61% (active)	32%	-2%	99% (active)	inactive	inactive	inactive	inactive
CCOc1ccc(-c2nonc2NC(=O)c2ccc(Cl)cc2)cc1OCC	47%	28%	-2%	94% (active)	inactive	inactive	inactive	inactive
N#Cc1ccc(C=CC(=O)NC2CCC(CCN3CCc4ccc(-c5cnccn5)cc4CC3)CC2)cc1 (stereo not drawn)	87% (active)	37%	-5%	100% (active)	inactive	inactive	inactive	inactive
CCOc1cc(C(=O)Nc2ccc3nc(N(CC)CC)cc(C)c3c2)cc(OCC)c1OCC	9%	16%	-2%	98% (active)	inactive	inactive	inactive	inactive
COc1cc2nc(N3CCC(CNC(=O)c4ccc(-c5ccc(O)cc5)cc4)CC3)nc(N)c2cc1OC	78% (active)	34%	-2%	102% (active)	inactive	inactive	inactive	inactive
CCOC(=O)NC1=NC(C)(C)N(OCc2ccc(Cl)c(Cl)c2)C(NC(=O)OCC)=N1	4%	65% (active)	2%	98% (active)	inactive	inactive	inactive	inactive
Cc1cccc2[nH]c(-c3ccc(-c4ccc(NC(=O)N[C@@H]5C[C@H]5c5ccccc5)cc4)cc3)nc12	3%	28%	-5%	96% (active)	inactive	inactive	inactive	inactive
Oc1ccc(CCNc2nc(NCc3ccccc3-c3ccc(C(F)(F)F)cc3)nc(NC3CCNCC3)n2)cc1	2%	12%	4%	97% (active)	inactive	inactive	inactive	inactive
CC(C)c1ccc(CN2CCC(NC(=O)c3ccc(-c4ccccc4F)s3)CC2)cc1	13%	46%	2%	81% (active)	inactive	inactive	inactive	inactive
O=C(O)C[C@H](NC(=O)[C@@H]1CCCN1C(=O)c1cccc(-c2ccc(Cl)c(Cl)c2)c1)C(=O)O	0%	-1%	0%	84% (active)	inactive	inactive	inactive	inactive
O=C(COc1ccc(F)cc1)NC1CCN(c2ccnc3cc(Cl)ccc23)C1 (stereo not drawn)	100% (active)	24%	-1%	102% (active)	inactive	inactive	inactive	inactive
CC(C)NCc1cccc(-c2cccc(NC(=O)c3cccc(C#N)c3)c2)c1	22%	12%	-4%	99% (active)	inactive	inactive	inactive	inactive
Nc1cccc(CNCc2cccc(-c3csc(-c4nc5ccccc5[nH]4)c3)c2)c1	63% (active)	13%	4%	102% (active)	inactive	inactive	inactive	inactive
CCCN=CNc1cc(-c2csc(N=C(N)N)n2)cc([N+](=O)[O-])c1	1%	12%	-3%	91% (active)	inactive	inactive	inactive	inactive
CNC(=O)c1cc(S(=O)(=O)N2CCN(c3ccccn3)CC2)cs1	100% (active)	-2%	-3%	99% (active)	inactive	inactive	inactive	inactive
